# Screening results from PubChem BioAssay.
# Sampled rows, rich in hits. Any-hit rate of the full collection: about 1.8%.
# GLP1R inv ag: GLP-1 receptor (human) inverse agonism | P43220 | HEK293 GLP-1R CRE-luciferase, luminescence, 24 h; GLP-1R form is constitutively active | Potency, µM (doses to about 38.3 µM), for the others: top-dose activity change, negative = inhibition, hits mostly inhibitors | AID 624417 | 1.6% of 410,000 active; also: % is scaled to controls: 0 for no effect and ±100 for the full control effect; nearly all actives have a fitted effect of over 55% in size
#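 Stable HEK293 clone (constitutively active GLP-1R + cAMP-response luciferase); 200 cells/uL plated, 12 h pre-culture, compound 24 hr, 37 deg C/5% CO2; detection reagent 12 min RT; luminescence.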
# HEK293 tox: cytotoxicity in counter-screen for GLP-1R inverse agonists; HEK293 cAMP-luciferase reporter cells, luminescence, 24 h; Potency, µM (titrated, usually from 38.3 µM), without a hit: top-dose activity change, negative = inhibition, usual class: inhibitors; 0.13% of 410,000 active;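 also: loss of luciferase light is scored as toxicity; % is scaled to controls: 0 for no effect and ±100 for the full control effect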
#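 Step one: seed cells (200 cells/uL, DMEM with 10% Nu serum, 1% pen-strep). Step two: 12-hour incubation at 37 deg C. Step three: pin 23 nL compound, incubate 24 hr. Step four: add luciferase reagent, read luminescence 12 min later.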
# GLP1R ag: agonists of human GLP-1 receptor | AID 624172 | 0.007% of 380,000 active | HEK293 GLP-1R CRE-luciferase, luminescence, 4-6 h; cells express a hypersensitive GLP-1R form | Potency, µM (doses to about 45.6 µM), without a hit: at the top dose activation, usual class: activators; also: % of control where 0% means no effect
# PTHR1 agonist: agonists of human PTHR1 parathyroid hormone receptor; Q03431; HEK293 GP2 PTHR1 cells, GloSensor cAMP luminescence, 1 h; Potency, µM (doses to about 115 µM), inactives show at the highest dose activation, hits mostly activators; 0.075% of 410,000 active; also: nearly all actives have a fitted effect of over 55% in size
#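 HEK-293-derived GP2 cells expressing PTHR1 and a GloSensor cAMP reporter, 3,000/well, plated overnight, given luciferin plus IBMX (each 0.5 mM as added) for 1 h at 37 °C, then compound for 1 h at 37 °C. Luminescence was read after 15 min at room temperature.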
# RGS4 inh: blocks human RGS4-accelerated GTP hydrolysis. P49798. Transcreener GDP fluorescence polarization, RGS4-accelerated GTP hydrolysis. Potency, µM (top dose mostly 114 µM), without a hit: at the highest dose activity change, negative = inhibition, usual class: inhibitors. 0.039% of 390,000 active. AID 504845; also: % is scaled to controls: 0 for no effect and ±100 for the full control effect; nearly all actives have a fitted effect of over 75% in size
#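 MLSMR compounds (23 nl, pin-transferred) preincubated 10 min at room temperature with a 500nM (2x) first reagent, then RGS4 at 900nM (2x) plus Transcreener GDP mix added; fluorescence polarization (620/688 nm) read before and after 90 min at 30 °C.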
# GCN5L2 inh: blocks human GCN5L2 histone acetyltransferase. Potency, µM (series often up to 58.9 µM), inactives show at the top dose activity change, negative = inhibition, most hits filed as inhibitors. Q92830. 0.21% of 390,000 active. GCN5L2 HAT assay, ThioGlo1 CoA-SH fluorescence; also: % is scaled to controls: 0 for no effect and ±100 for the full control effect
# Target sequence (Q92830 whole entry, looked up): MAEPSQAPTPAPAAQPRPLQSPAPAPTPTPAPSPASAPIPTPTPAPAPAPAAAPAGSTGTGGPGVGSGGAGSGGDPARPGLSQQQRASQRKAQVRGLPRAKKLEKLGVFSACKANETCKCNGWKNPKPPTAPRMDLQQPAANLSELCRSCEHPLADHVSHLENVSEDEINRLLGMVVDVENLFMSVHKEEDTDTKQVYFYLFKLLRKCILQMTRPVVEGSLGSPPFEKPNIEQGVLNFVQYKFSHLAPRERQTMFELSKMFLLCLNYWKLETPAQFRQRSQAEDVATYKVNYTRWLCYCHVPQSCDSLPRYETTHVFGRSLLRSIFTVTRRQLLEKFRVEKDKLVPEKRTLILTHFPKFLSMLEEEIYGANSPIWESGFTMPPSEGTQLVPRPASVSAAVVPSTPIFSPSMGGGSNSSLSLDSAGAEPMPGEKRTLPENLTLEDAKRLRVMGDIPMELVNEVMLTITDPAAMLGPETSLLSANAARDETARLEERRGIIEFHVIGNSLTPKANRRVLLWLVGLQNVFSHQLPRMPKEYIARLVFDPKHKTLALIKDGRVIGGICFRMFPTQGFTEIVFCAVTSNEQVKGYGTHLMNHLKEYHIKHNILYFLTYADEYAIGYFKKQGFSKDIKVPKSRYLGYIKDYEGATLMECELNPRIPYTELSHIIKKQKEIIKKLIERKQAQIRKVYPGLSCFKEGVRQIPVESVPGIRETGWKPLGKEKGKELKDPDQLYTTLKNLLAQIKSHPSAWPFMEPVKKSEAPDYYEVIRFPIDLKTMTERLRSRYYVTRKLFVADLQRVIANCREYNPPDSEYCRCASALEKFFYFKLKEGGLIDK
#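 Compounds, pin-transferred from DMSO stocks, meet 20nM GCN5L2 for 15 min before the reaction begins with H3(1-25) peptide (75uM) and acetyl-CoA (70uM). Thiol-reactive ThioGlo1 reports CoA release over 20 min at room temperature.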
# An asterisk follows results filed as active; i = inactive; ? = inconclusive; nt = not tested or not shown; ! = a repeat was not active; [ ] = dose if it differs, or a comment. Calls follow the shape of the dose curve; as a rule, active = well fitted curve in the direction sought with a large enough effect; inconclusive = small, poorly fitted or top-dose-only effect, or another doubt; inactive = no such curve, though single readings can be large; an effect the other way counts as inactive or inconclusive. Potency is read from the fitted curve at half-maximal effect.
SMILES,GLP1R inv ag,HEK293 tox,GLP1R ag,PTHR1 agonist,RGS4 inh,GCN5L2 inh
CCOc1cc(/C=C2\SC(=S)N(NC(=O)c3cccnc3)C2=O)ccc1O,4.1%,11.2µM*,2.2%,i,-19.1%,-10.7%
Cn1cc(/C=N/NC(N)=S)c2ccccc21,?,?,11.8%,i,-51.5%,-16.2%
CCOP(=O)(OCC)C(NC(=O)Nc1ccc(Cl)c(Cl)c1)c1ccccc1 (stereo not given),8.91µM*,-8.7%,1.2%,-11.7%,-29.7%,-11.8%
CS(=O)(=O)N(Cc1ccccc1)c1ccc(C(=O)Nc2ccc(Cl)cc2)cc1,?,?,nt,-21.5%,6.5%,2.9%
COc1cc(/C=C2\SC(=S)N(NC(=O)c3cccc(O)c3)C2=O)ccc1O,4.5%,?,15.3%,i,-27.4%,-15.0%
CC(C)(c1ccc(OCC2CO2)cc1)c1ccc(OCC2CO2)cc1 (stereo not given),nt,nt,nt,nt,i,-13.8%
CCCCC[C@H]1CCCCC[C@H](O)C[C@@H](O)[C@H](O)/C=C/C(=O)O1,-18.5%,-4.9%,-4.8%,-36.8%,nt,nt
CC[C@@H](C(=O)[C@@H](C)[C@@H](O)[C@H](C)[C@@H]1O[C@@H]([C@@H](CC)C(=O)O)CC[C@@H]1C)[C@H]1O[C@]2(C=C[C@@H](O)[C@]3(CC[C@@](C)([C@H]4CC[C@](O)(CC)[C@H](C)O4)O3)O2)[C@H](C)C[C@@H]1C,?,3.98µM*,-15.5%,-47.4%,9.0%,nt
CCC(C)NCCOCCOc1ccc(Cl)c2ccccc12 (stereo not given),1.58µM*,?,-1.8%,-15.7%,-14.6%,-9.9%
O=C(Nc1ccc(Cl)c(C(F)(F)F)c1)c1ccc2c(c1)CCN2S(=O)(=O)c1ccccc1,5.01µM*,-24.3%,nt,-26.5%,-14.6%,-14.5%
O=C(O)c1ccc(-c2ccc3cc(C45CC6CC(CC(C6)C4)C5)c(O)cc3c2)cc1,nt,nt,nt,nt,nt,15.8µM*
N#C/C(=C/c1ccc(O)c(O)c1)C(N)=S,nt,nt,nt,nt,6.7µM*,?
CCOC(OCC)P(=O)(O)CCCN,nt,nt,nt,nt,-40.0%[56.9 µM],-0.1%
COC(=O)C1(C(=O)OC)C[C@H](c2ccc(OC)cc2)N(Cc2ccccc2OC)[C@@H]1c1ccccc1,?,16.0%,nt,-6.5%,nt,nt
CC[C@@]1(O)C(=O)OCc2c1cc1n(c2=O)Cc2cc3c(N)cccc3nc2-1,-77.5%,?,-24.3%,44.7µM*,-28.5%,-2.3%
COP(=S)(OC)SCn1nnc2ccccc2c1=O,1.5%,14.3%,-7.3%,-5.9%,?,39.8µM*
N#C/C(=C\c1ccc(O)c(O)c1)C(=O)NCCCNC(=O)/C(C#N)=C/c1ccc(O)c(O)c1,nt,nt,nt,nt,?,-26.8%
CCCc1nc2ccccc2c(=O)n1-c1ccc(O)cc1,?,0.4%,26.5%,i,15.3%,0.2%
O=c1oc(Cl)c(Cl)c2ccccc12,2.7%,5.6%,-4.8%,-23.6%,10.6µM*!,5.4%
Cc1ccc(OCCOc2cccc(C=C3C(=O)NC(=O)NC3=O)c2)c(C)c1,6.31µM*,-1.3%,-7.0%,-38.2%,-57.8%[56.9 µM],?
C[C@@H]1O[C@@H](O[C@H]2C[C@@H](O)[C@]3(CO)[C@@H]4C(CC[C@]3(O)C2)[C@@]2(O)CC[C@H](C3COC(=O)C3)[C@@]2(C)C[C@H]4O)[C@H](O)[C@H](O)[C@H]1O (stereo not given in full),1µM*,?,-9.8%,-36.0%,12.4%,-1.0%
CN(CC(=O)Nc1cccc(S(=O)(=O)N2CCOCC2)c1)CC(=O)Nc1ccc(Cl)c(C(F)(F)F)c1,?,?,-18.0%,-39.0%,-21.0%,-13.0%
CC(=O)c1ccccc1OCC(O)CN1CCN(CCN2C(=O)c3cccc4cccc(c34)C2=O)CC1 (stereo not given),?,11.2µM*,-1.1%,-10.3%,-15.5%,14.0%
